High-throughput results from PubChem.
In the library only some 3.8% were active in any assay of this set; here they are far more common.
S2 tox – Viability Counterscreen for Primary qHTS for Inhibitors of ATXN expression; S2 cells (HEK-293 line with an ATXN2-luciferase reporter) viability, CellTiter-Fluor protease fluorescence, 24 h; Potency, µM (doses to about 56.7 µM), usual class: cytotoxic; 400,000 compounds, 0.49% hits; further: nearly all actives have a fitted effect of over 40% in size
TGFb SMAD3 inh – qHTS for Inhibitors of TGF-b; AID 588855, 2011; 410,000 compounds, 1.2% hits; HepG2 CAGA-GFP TGF-b/SMAD3 reporter, GFP fluorescence, 18 h; TGF-beta stimulated, 500 pg/mL final; Potency, µM (doses to about 46.1 µM), hits mostly inhibitors; further: nearly all actives have a fitted effect of over 65% in size
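HEPG2 CAGA-GFP cells (1000/well, DMEM with 1% FBS) were pre-incubated 2 h at 37 degrees C, given compound by pin tool, then stimulated with TGF-beta at 500 pg/mL final for 18 h before per-cell GFP fluorescence imaging.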
HT1080NT lethal – qHTS for induction of synthetic lethality in tumor cells producing 2HG: qHTS for the HT-1080-NT fibrosarcoma cell line; 360,000 compounds, 1.6% hits; Potency, µM (top dose mostly 46.1 µM), usual class: cytotoxic; HT-1080-NT fibrosarcoma viability, CellTiter-Glo ATP luminescence, 48 h;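 further: NT is the 2HG producing partner of a matched IDH1 knockdown line; nearly all actives have a fitted effect of over 55% in size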
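Toxicity toward the 2HG-producing NT line was scored as %Activity, normalised to DMSO and no-cell wells, from CellTiter-Glo luminescence after 48 hours' treatment.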
HepG2 viability – qHTS for Inhibitors of TGF-b: Cytotox Counterscreen; AID 588856, 2011; Potency, µM (highest dose often 46.1 µM), most hits filed as cytotoxic; HepG2 CAGA-GFP viability, ATP luminescence, 18 h; 410,000 compounds, 0.76% hits
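CellTiter-Glo luminescence gave cytotoxicity after 18 hours at 37 degrees C. The cells were HepG2 CAGA-GFP in 1% FBS DMEM, stimulated with 500 pg/mL TGF-beta after compound addition. %Activity was normalised to no-cell wells (complete cell-killing) and DMSO (no toxicity), and curves were fitted and classified.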
HT1080 IDH1KD tx – qHTS for induction of synthetic lethality in tumor cells producing 2HG: qHTS for the HT-1080-IDH1KD cell line | HT-1080 IDH1 knockdown viability, ATP luminescence, 48 h | Potency, µM (doses to about 46.1 µM), hits mostly cytotoxic | 360,000 compounds, 2% hits
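Knockdown cells (IDH1KD HT-1080) received compounds 2 h after plating at 750 cells/well and were kept 48 h at 37 °C in 5% FBS RPMI. A CellTiter-Glo luminescence read gave % activity for curve fitting.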
ATXN2 expr inh – Primary qHTS for Inhibitors of ATXN expression. HEK-293 ATXN2-luciferase reporter, luminescence, 24 h. Potency, µM (doses to about 57 µM), hits mostly inhibitors. 360,000 compounds, 0.72% hits; further: nearly all actives have a fitted effect of over 55% in size
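ATXN2-luciferase reporter cells (luciferase flanked by upstream and downstream ATXN2 gene portions) were treated 24 h at 37 °C with compounds at up to 57 uM. SteadyGlo luminescence gave expression; GF-AFC fluorescence gave viability.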
Numbers stand for hits; n = inactive; u = inconclusive; x = not tested or not shown; [ ] = remark or other dose. The call rests on the fitted dose curve; in most records, active means well fitted curve in the direction sought with a large enough effect; inconclusive means small, poorly fitted or top-dose-only effect, or another doubt; inactive means no such curve, though single readings can be large; an effect the other way counts as inactive or inconclusive.

SMILES	S2 tox	TGFb SMAD3 inh	HT1080NT lethal	HepG2 viability	HT1080 IDH1KD tx	ATXN2 expr inh
CCN(CC)CCCNC(=S)N1CCN(c2nc(-c3ccccc3)cs2)CC1	u	u	16.4µM	n	23.1µM	u
COc1ccc([C@H]2CC(=O)C=C(c3cccc(Br)c3)C2)cc1	n	u	n	n	n	n
COC(=O)c1cc(C(=O)N2CCN(c3cccc(Cl)c3)CC2)cc([N+](=O)[O-])c1	n	n	0.52µM	n	0.46µM	n
N=c1c2c(n(Cc3ccc(Cl)c(Cl)c3)c3c1CCC3)CCCC2	u	u	23µM	n	18µM	u
Cc1c(C(=O)N2CCOCC2)[nH]c2c1C(=O)CC(c1ccccc1Cl)C2 (configuration not stated)	n	n	5µM	n	4µM	n
COc1ccccc1NC1=C(Cl)C(=O)OC1OC(=O)c1ccco1 (configuration not stated)	n	n	21µM	n	u	n
CC1(C)O[C@H]2[C@@H](O1)[C@@H](C(=O)Nc1ccc(F)c(F)c1)O[C@@H]1OC(C)(C)O[C@@H]12	x	n	x	n	x	x
CCO[C@H]1[C@H](NC(=O)c2cccnc2)c2ccccc2C12CCN(C(=O)c1cc(C)n(C)n1)CC2	n	x	x	x	x	x
CCC1CN(C(=O)N2CCC(C(=O)N3CCN(c4cc(C)ccc4C)CC3)CC2)c2ccccc2O1 (configuration not stated)	x	10µM	x	n	x	x
Cc1ccc(C)c(Cn2c(=O)n(CCc3ccccc3)c(=O)c3c(C)c(C)sc32)c1	n	n	x	n	x	n
COc1ccccc1C(=O)N1CCN(c2cccc(C(F)(F)F)c2)CC1	n	n	15µM	n	9.2µM	n
CCOC(=O)c1c(NC(=O)COc2ccc(F)cc2)sc2c1CCC(C)C2 (configuration not stated)	n	n	x	n	x	n
CCCCn1c(NCc2ccncc2)nc2ccccc21	n	n	n	n	n	n[11.3 µM]
COC(=O)c1cc2ccsc2n1CC(=O)Nc1cc(Cl)ccc1OC	n	u	7.9µM	n	u	n
CCN(c1cccc2ccccc12)S(=O)(=O)c1cccs1	n	u	n[9.24 µM]	n	n	n
C[C@@H]1C[C@H]2[C@@H]3CCC4=CC(=O)C=C[C@]4(C)[C@@]3(F)C(O)C[C@]2(C)[C@@]1(O)C(=O)CO (some centres not stated)	x	n	x	n	x	x
COc1ccc(Br)c(C(=O)Nc2cc3c(cc2N2CCOCC2)n(C)c(=O)n3C)c1	n	n	x	n	x	n
CC(=O)c1ccc(NC(=O)C(C)OC(=O)/C=C/c2ccco2)cc1 (configuration not stated)	n	n	16.4µM	n	u	n
COc1cccc(N2CCN(C(=O)c3cccn3-c3nnc(N4CCCCC4)s3)CC2)c1	x	n	x	n	x	x
Cc1cc2c(=Cc3ccc(N(C)C)cc3)c3ccccc3n2[n+]1C	u	6.3µM	15µM	n	4.6µM	10µM
COc1ccc(-c2nc(CSCC(=O)N3CCN(c4cc(Cl)ccc4C)CC3)c(C)o2)cc1	x	18µM	x	n	x	x
O=C(c1ccccc1)c1cc(Cl)ccc1N1C(=O)C=CC1=O	u	u	18µM	n	23µM	n
CN(C)c1ccc2nc3ccc(=O)cc-3sc2c1	n	u	u	n	u	x
CC1(C)SC(=S)N(/N=C/c2ccccc2O)C1N(O)C(=O)Nc1ccccc1 (configuration not stated)	n	u	18µM	n	u	n
CC(=O)Cc1nsc(NC(=O)c2ccc(-c3cc(Cl)ccc3Cl)o2)n1	u	n	21µM	n	23µM	n
N#C/C(=N\Nc1cccc(Cl)c1)C(=O)c1ccccc1	u	u	u	n	23.1µM	n
CSc1oc(-c2ccc(F)cc2)nc1S(=O)(=O)c1ccccc1	n	n	n	n	n	n
O=c1oc2ccc3ccccc3c2cc1-c1nnc(Nc2cc(C(F)(F)F)ccc2Cl)s1	n	n	x	n	x	n
O=C(C[n+]1cc(-c2ccc(Cl)cc2)n2c1CCC2)N1c2ccccc2Sc2ccccc21	n	n	n	n	n	n
CCc1nc2ccc(C(=O)Nc3cc(-c4ccccc4)ccc3OC)cn2c1N(C)Cc1nccs1	u	u	u	n	23.1µM	n
